According to PubChem BioAssay (Tox21):
Results filed as inconclusive are left out. Active and inactive are the calls of the source. Unless noted, calls follow the shape of the dose curve; as a rule, active = well fitted curve in the direction sought with a large enough effect in the repeat runs; inconclusive = weak or mixed curves; inactive = no such curve, though single readings can be large; an effect the other way counts as inactive or inconclusive.

How the values were obtained:
[1] = qHTS assay to identify small molecule antagonists of the thyroid receptor (TR) signaling pathway - cell viability counter screen (AID 743064); also: nearly all actives have a fitted effect of over 50% in size
Summary of the method: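 Compounds were tested on GH3.TRE-Luc cells in the presence of T3 at 1 nM final. Following 23.5 h at 37 °C, cell viability was quantified by CellTiter-Fluor.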

[2] = qHTS assay to identify small molecule antagonists of the thyroid receptor (TR) signaling pathway (AID 743065); also: series mostly up to about 70 µM; nearly all actives have a fitted effect of over 55% in size
Summary of the method: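 GH3.TRE-Luc rat pituitary cells (two TREs driving luciferase) were dosed with compound, then stimulated with 1 nM T3 (final) for 23.5 h at 37 C. ONE-Glo luminescence was the read-out, with CellTiter-Fluor fluorescence as the cytotoxicity counter-screen.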

[3] = system: thyroid hormone receptor (rat, GH3 cells); assay: qHTS assay to identify small molecule agonists of the thyroid receptor (TR) signaling pathway (AID 743066; calls by dose curve)
[4] = biological target: Estrogen receptor (Homo sapiens) (UniProt P03372); assay: qHTS assay to identify small molecule antagonists of the estrogen receptor alpha (ER-alpha) signaling pathway (AID 743069; active = well fitted curve in the direction sought with a large enough effect in the signal ratio in the repeat runs, not every such curve was filed as active; the % refers to the signal ratio)
Summary of the method: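 HEK293 ER-alpha-UAS-bla GripTite cells, held overnight in 2% charcoal-stripped FBS, 5,000 cells/well, preincubated 4 h, then compound plus 17beta-estradiol for 18 h at 37C. Beta-lactamase read by LiveBLAzer B/G FRET substrate, 2 h at room temperature.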

[5] = qHTS assay to identify small molecule antagonists of the estrogen receptor alpha (ER-alpha) signaling pathway - cell viability counter screen (AID 743074; calls by dose curve;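 also: HEK293 cells carrying ER-alpha-UAS-bla reporter stimulated with 17beta-estradiol; nearly all actives have a fitted effect of over 45% in size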)
[6] = biological target: Estrogen receptor (Homo sapiens) (UniProt P03372); assay: qHTS assay to identify small molecule agonists of the estrogen receptor alpha (ER-alpha) signaling pathway (AID 743075; calls by dose curve)
[7] = biological target: Estrogen receptor (Homo sapiens) (UniProt P03372); assay: qHTS assay to identify small molecule agonists of the estrogen receptor alpha (ER-alpha) signaling pathway using the BG1 cell line (AID 743079); also: nearly all actives have a fitted effect of over 20% in size; also: potency is read from the fitted curve at half-maximal effect
[8] = qHTS assay to identify small molecule antagonists of the estrogen receptor alpha (ER-alpha) signaling pathway using the BG1 cell line (AID 743080; calls by dose curve;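 also: BG1 cells stimulated with 17beta-estradiol alongside compound; series mostly up to about 70 µM; nearly all actives have a fitted effect of over 25% in size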)
Summary of the method: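 BG1-Luc-4E2 cells (endogenous full-length ER-alpha, 4xERE luciferase) hormone-starved 5 days in charcoal-stripped FBS, plated 4,000/well for 24 h, then compound plus 17beta-estradiol for 21.5 h at 37 C; ONE-Glo luminescence read.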

[9] = qHTS assay to identify small molecule antagonists of the estrogen receptor alpha (ER-alpha) signaling pathway using the BG1 cell line - cell viability counter screen (AID 743081);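 also: compound given together with 17beta-estradiol as the ER stimulus; series mostly up to about 70 µM; nearly all actives have a fitted effect of over 45% in size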
[10] = biological target: Aromatase (Homo sapiens) (UniProt P11511); assay: qHTS assay to identify aromatase inhibitors (AID 743083); also: series mostly up to about 70 µM; nearly all actives have a fitted effect of over 55% in size

Measured: Potency

Aromatase (Homo sapiens), sequence (P11511 whole entry, looked up): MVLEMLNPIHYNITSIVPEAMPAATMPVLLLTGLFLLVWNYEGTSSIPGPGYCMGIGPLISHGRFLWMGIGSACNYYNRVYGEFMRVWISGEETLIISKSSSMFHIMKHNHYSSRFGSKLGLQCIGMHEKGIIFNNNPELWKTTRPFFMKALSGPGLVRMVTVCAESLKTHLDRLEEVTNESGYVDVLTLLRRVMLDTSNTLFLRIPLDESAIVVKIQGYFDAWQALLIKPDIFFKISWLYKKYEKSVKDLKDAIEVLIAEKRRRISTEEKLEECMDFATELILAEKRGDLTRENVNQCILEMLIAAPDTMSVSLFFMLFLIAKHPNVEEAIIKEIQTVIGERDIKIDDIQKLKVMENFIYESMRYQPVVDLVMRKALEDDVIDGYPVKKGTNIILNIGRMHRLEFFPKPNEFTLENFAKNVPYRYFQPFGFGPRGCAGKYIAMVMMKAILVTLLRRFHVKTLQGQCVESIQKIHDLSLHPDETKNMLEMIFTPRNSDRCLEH
Estrogen receptor (Homo sapiens), sequence (P03372 whole entry, looked up): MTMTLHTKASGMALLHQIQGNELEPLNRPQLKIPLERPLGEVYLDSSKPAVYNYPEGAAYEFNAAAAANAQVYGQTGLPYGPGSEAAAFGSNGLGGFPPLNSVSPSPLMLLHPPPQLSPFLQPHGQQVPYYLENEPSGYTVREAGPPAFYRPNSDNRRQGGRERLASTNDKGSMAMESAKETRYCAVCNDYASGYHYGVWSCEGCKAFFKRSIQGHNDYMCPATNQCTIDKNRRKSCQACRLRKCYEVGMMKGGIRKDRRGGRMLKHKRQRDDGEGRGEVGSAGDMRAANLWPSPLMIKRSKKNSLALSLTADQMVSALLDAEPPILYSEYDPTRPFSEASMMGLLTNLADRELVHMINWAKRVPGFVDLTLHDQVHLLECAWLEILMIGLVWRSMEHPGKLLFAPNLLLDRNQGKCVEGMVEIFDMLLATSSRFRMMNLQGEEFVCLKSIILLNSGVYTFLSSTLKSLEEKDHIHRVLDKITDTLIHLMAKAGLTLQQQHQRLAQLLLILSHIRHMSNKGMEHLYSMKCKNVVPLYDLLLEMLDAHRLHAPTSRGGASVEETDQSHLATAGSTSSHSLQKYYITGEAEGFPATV

CC1(C)[C@H]2CC[C@](C)(C2)[C@H]1O
inactive: all assays above

N#CCC(=O)NN
inactive: all assays above

COC(=O)c1ccccc1C(=O)O
inactive: all assays above

CC1(C)Oc2ccc(C#N)cc2[C@@H](N2CCCC2=O)[C@@H]1O
inactive: all assays above

COC(=O)CCCCC(=O)O
inactive: all assays above

CCCCOC(=O)C(C)O (stereo not given)
inactive: all assays above

OCC1CCC(CO)CC1 (stereo not given)
inactive: all assays above

Cc1cc(C)c(C(=O)O)c(C)c1
inactive: all assays above

CN(C)C(C)(C)CO
active: [7] 77 µM
inactive: all other assays above

COc1nc(N)nc2nc[nH]c12
inactive: all assays above

CCOC(=O)CC1(C)OCC(C)O1 (stereo not given)
inactive: all assays above

CCCCOCC(C)O (stereo not given)
inactive: all assays above
